Results filed as inconclusive are left out. Calls of active or inactive are those of the source. Calls come from the whole dose curve; as a rule, active = well fitted curve in the direction sought with a large enough effect; inconclusive = small, poorly fitted or top-dose-only effect, or another doubt; inactive = no such curve, though single readings can be large; an effect the other way counts as inactive or inconclusive.
Experiments:
KB-3-1 = assay: Cytotoxic Profiling of Annotated Libraries Using Quantitative High-Throughput Screening (AID 1296008); conditions: Five cell lines viability, CellTiter-Glo ATP luminescence, 48-72 h; max response: active compounds read low; note: nearly all actives have a fitted effect of over 60% in size; for max response: % is set by controls: 0 for no effect and ±100 for the full control effect
In short: (§1)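 Cytotoxicity was measured as CellTiter-Glo ATP luminescence, read after 10 min at room temperature. Compound treatment of the cells lasted 48 or 72 hr at 37 degrees Celsius in a qHTS format.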

NIH3T3 [1] = assay: as above; conditions: Five cell lines viability, CellTiter-Glo ATP luminescence, 48-72 h; max response: active compounds read low
In short: as §1

HACAT = assay: qHTS assay to identify novel small-molecules to repurpose for Merkel cell carcinoma treatment (AID 1296009); conditions: MCC and control cell lines, CellTiter-Glo viability, 72 h; at 44.8 µM (top of the series) unless noted; note: nearly all actives have a fitted effect of over 60% in size
In short: (§2)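 After compound transfer in DMSO, plates were kept 72 hr at 37 degree celsius. Luminescent ATP signal from CellTiter-Glo served as viability measure, normalized against DMSO and no-cell controls.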

HEK293T [2] = assay: as above; conditions: MCC and control cell lines, CellTiter-Glo viability, 72 h; series mostly up to 44.8 µM
In short: as §2

NIH3T3 [3] = assay: as above; conditions: MCC and control cell lines, CellTiter-Glo viability, 72 h; at 44.8 µM (top of the series) unless noted
In short: as §2

C33A = assay: Primary qHTS to identify gynecologic anti-cancer compounds using libraries of approved drugs and bioactive compounds (AID 1345084); conditions: Gynecologic cancer cell panel viability, ATPlite luminescence, 48 h; series mostly up to 57.5 µM; note: % is set by controls: 0 for no effect and ±100 for the full control effect; nearly all actives have a fitted effect of over 55% in size
In short: (§3)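 Five-concentration response, 48 h; readout is ATP-driven luciferase luminescence.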

CAOV3 = assay: as above; conditions: Gynecologic cancer cell panel viability, ATPlite luminescence, 48 h; series mostly up to 57.5 µM
In short: as §3

CASKI = assay: as above; conditions: Gynecologic cancer cell panel viability, ATPlite luminescence, 48 h; series mostly up to 57.5 µM
In short: as §3

Es-2 = assay: as above; conditions: Gynecologic cancer cell panel viability, ATPlite luminescence, 48 h; series mostly up to 57.5 µM
In short: as §3

HeLa = assay: as above; conditions: Gynecologic cancer cell panel viability, ATPlite luminescence, 48 h; series mostly up to 57.5 µM
In short: as §3

Hek293T [4] = assay: as above; conditions: Gynecologic cancer cell panel viability, ATPlite luminescence, 48 h, control line for the selectivity index; series mostly up to 57.5 µM
In short: as §3

JEG-3 = assay: as above; conditions: Gynecologic cancer cell panel viability, ATPlite luminescence, 48 h; series mostly up to 57.5 µM
In short: as §3

OV90 = assay: as above; conditions: Gynecologic cancer cell panel viability, ATPlite luminescence, 48 h; series mostly up to 57.5 µM
In short: as §3

PA-1 = assay: as above; conditions: Gynecologic cancer cell panel viability, ATPlite luminescence, 48 h; series mostly up to 57.5 µM
In short: as §3

CC(=O)OCC1=C[C@H](O)[C@@H]2C(C(=O)O)=CO[C@@H](O[C@@H]3O[C@H](CO)[C@@H](O)[C@H](O)[C@H]3O)[C@H]12
inactive: max response (KB-3-1) -1.91% | outcome (NIH3T3 [1]) | outcome (HACAT) inactive [at 17.4 µM] | Potency (HEK293T [2]) | outcome (NIH3T3 [3]) inactive [at 17.4 µM] | Potency (C33A) | Potency (CAOV3) | Potency (CASKI) | Potency (Es-2) | Potency (HeLa) | Potency (Hek293T [4]) | Potency (JEG-3) | Potency (OV90) | Potency (PA-1)

C=CC(C)(C)C12CC3C(=O)NC(Cc4cnc[nH]4)C(=O)N3C1Nc1ccccc12 (stereo unspecified)
inactive: outcome (KB-3-1) | outcome (NIH3T3 [1]) | outcome (HACAT) | Potency (HEK293T [2]) | outcome (NIH3T3 [3]) | Potency (C33A) | Potency (CAOV3) | Potency (CASKI) | Potency (Es-2) | Potency (HeLa) | Potency (Hek293T [4]) | Potency (JEG-3) | Potency (OV90) | Potency (PA-1)

CC(C#N)C(C)O[C@@H]1O[C@H](CO)[C@@H](O)[C@H](O)[C@H]1O (stereo partly specified)
inactive: outcome (KB-3-1) | outcome (NIH3T3 [1]) | outcome (HACAT) | Potency (HEK293T [2]) | outcome (NIH3T3 [3]) | Potency (C33A) | Potency (CAOV3) | Potency (CASKI) | Potency (Es-2) | Potency (HeLa) | Potency (Hek293T [4]) | Potency (JEG-3) | Potency (OV90) | Potency (PA-1)

CC(C)(O)C1=CCC23COC(C2)C(O)(C(=O)O)CCC13 (stereo unspecified)
inactive: max response (KB-3-1) 2.8% | outcome (NIH3T3 [1]) | outcome (HACAT) | Potency (HEK293T [2]) | outcome (NIH3T3 [3]) | Potency (C33A) | Potency (CAOV3) | Potency (CASKI) | Potency (Es-2) | Potency (HeLa) | Potency (Hek293T [4]) | Potency (JEG-3) | Potency (OV90) | Potency (PA-1)

C=C1CC[C@@H]2[C@](C)(CO[C@@H]3O[C@H](CO)[C@@H](O)[C@H](O)[C@H]3O)CCC[C@@]2(C)[C@@H]1CCC1=CCOC1=O
inactive: max response (KB-3-1) 2.64% | outcome (NIH3T3 [1]) | outcome (HACAT) inactive [at 17.4 µM] | Potency (HEK293T [2]) | outcome (NIH3T3 [3]) inactive [at 17.4 µM] | Potency (C33A) | Potency (CAOV3) | Potency (CASKI) | Potency (Es-2) | Potency (HeLa) | Potency (Hek293T [4]) | Potency (JEG-3) | Potency (OV90) | Potency (PA-1)

COc1ccc2cc(OCC3(C(=O)O)CN(C(=O)c4ccc(F)cc4)C3)ccc2c1
inactive: max response (KB-3-1) 1.45% | outcome (NIH3T3 [1]) | outcome (HACAT) | Potency (HEK293T [2]) | outcome (NIH3T3 [3]) | Potency (C33A) | Potency (CAOV3) | Potency (CASKI) | Potency (Es-2) | Potency (HeLa) | Potency (Hek293T [4]) | Potency (JEG-3) | Potency (OV90) | Potency (PA-1)

CC1CCC2(O1)C(C)(C)CC(O[C@@H]1O[C@H](CO[C@@H]3OC[C@](O)(CO)[C@H]3O)[C@@H](O)[C@H](O)[C@H]1O)CC2(C)O (stereo partly specified)
inactive: outcome (KB-3-1) | outcome (NIH3T3 [1]) | outcome (HACAT) inactive [at 17.4 µM] | Potency (HEK293T [2]) | outcome (NIH3T3 [3]) inactive [at 17.4 µM] | Potency (C33A) | Potency (CAOV3) | Potency (CASKI) | Potency (Es-2) | Potency (HeLa) | Potency (Hek293T [4]) | Potency (JEG-3) | Potency (OV90) | Potency (PA-1)

C=C1CC[C@H]2[C@@H](/C=C(\C)C(=O)[C@@]3(OC(C)=O)C[C@H](C)[C@H](OC(C)=O)[C@@H]3[C@H]1OC(C)=O)C2(C)C
inactive: outcome (KB-3-1) | outcome (NIH3T3 [1]) | outcome (HACAT) inactive [at 17.4 µM] | Potency (HEK293T [2]) | outcome (NIH3T3 [3]) inactive [at 17.4 µM] | Potency (C33A) | Potency (CAOV3) | Potency (CASKI) | Potency (Es-2) | Potency (HeLa) | Potency (Hek293T [4]) | Potency (JEG-3) | Potency (OV90) | Potency (PA-1)

CC1=CC[C@]2(C(=O)O[C@@H]3O[C@H](CO[C@@H]4O[C@H](CO)[C@@H](O[C@@H]5O[C@@H](C)[C@H](O)[C@@H](O)[C@H]5O)[C@H](O)[C@H]4O)[C@@H](O)[C@H](O)[C@H]3O)CC[C@]3(C)C(CCC4[C@@]5(C)C[C@@H](O)[C@H](O)[C@@](C)(CO)C5CC[C@]43C)C2C1C (stereo partly specified)
inactive: max response (KB-3-1) 0.857% | outcome (NIH3T3 [1]) | outcome (HACAT) inactive [at 9.27 µM] | outcome (HEK293T [2]) inactive [at 9.27 µM] | outcome (NIH3T3 [3]) inactive [at 9.27 µM] | activity change, negative = cytotoxicity (C33A) 6.24% [at 11.6 µM] | activity change, negative = cytotoxicity (CAOV3) 6.14% [at 11.6 µM] | activity change, negative = cytotoxicity (CASKI) 4.37% [at 11.6 µM] | activity change, negative = cytotoxicity (Es-2) 6.73% [at 11.6 µM] | activity change, negative = cytotoxicity (HeLa) 3.93% [at 11.6 µM] | activity change, negative = cytotoxicity (Hek293T [4]) -4.38% [at 11.6 µM] | activity change, negative = cytotoxicity (JEG-3) -1.63% [at 11.6 µM] | activity change, negative = cytotoxicity (OV90) 6.64% [at 11.6 µM] | activity change, negative = cytotoxicity (PA-1) 10.1% [at 11.6 µM]

COc1ccc(C(OC2OC(CO)C(O)C(O)C2O)C(C)O)cc1 (stereo unspecified)
inactive: max response (KB-3-1) 5.57% | outcome (NIH3T3 [1]) | outcome (HACAT) | Potency (HEK293T [2]) | outcome (NIH3T3 [3]) | Potency (C33A) | Potency (CAOV3) | Potency (CASKI) | Potency (Es-2) | Potency (HeLa) | Potency (Hek293T [4]) | Potency (JEG-3) | Potency (OV90) | Potency (PA-1)

COc1cc([C@H]2OC[C@]3(OC(C)=O)[C@@H](c4ccc(O[C@@H]5O[C@H](CO)[C@@H](O)[C@H](O)[C@H]5O)c(OC)c4)OC[C@H]23)ccc1O
inactive: outcome (KB-3-1) | max response (NIH3T3 [1]) 4.83% | outcome (HACAT) inactive [at 17.4 µM] | Potency (HEK293T [2]) | Potency (C33A) | Potency (CAOV3) | Potency (CASKI) | Potency (Es-2) | Potency (HeLa) | Potency (Hek293T [4]) | Potency (JEG-3) | Potency (OV90) | Potency (PA-1)

CCCC1=CC2=C(CO1)C(=O)C(C)(OC(=O)c1c(C)cc(OC)cc1O)C(O)C2 (stereo unspecified)
inactive: max response (KB-3-1) 0.111% | outcome (NIH3T3 [1]) | outcome (HACAT) inactive [at 17.4 µM] | Potency (HEK293T [2]) | Potency (C33A) | Potency (CAOV3) | Potency (CASKI) | Potency (Es-2) | Potency (HeLa) | Potency (Hek293T [4]) | Potency (JEG-3) | Potency (OV90) | Potency (PA-1)

From PubChem BioAssay (NCATS)
